{"source": "PubChem BioAssay (NCATS)", "key": {"[1]": {"assay": "qHTS assay for cell viability of HEK293 cells (AID 743288; active = well fitted curve in the direction sought with a large enough effect; an effect the other way counts as inactive or inconclusive; also: nearly all actives have a fitted effect of over 50% in size)", "details": "ATP luminescence (CellTiter-Glo), 18 h, active compounds read low", "procedure,_shortened": "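HEK293, 18 h, 37 C, ATP luminescence. Cells at 2,000/well were allowed at least 5 h to settle before dosing; CellTiter-Glo developed 30 min at RT.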"}, "[2]": {"assay": "qHTS assay for cell viability of the p53RE-bla HCT-116 cell line (AID 743292; active = well fitted curve in the direction sought with a large enough effect; an effect the other way counts as inactive or inconclusive; also: nearly all actives have a fitted effect of over 55% in size)", "details": "p53RE-bla HCT-116 viability, ATP luminescence, 16 h; series mostly up to 95 µM", "procedure,_shortened": "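ATP-based luminescence, 16 h compound exposure at 37 C, p53RE-bla HCT-116 cells at 4,000/well.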"}, "[3]": {"details": "Ebola virus entry assay, green fluorescence channel"}, "[4]": {"details": "Ebola virus entry assay, ratio channel"}, "[5]": {"details": "Ebola virus entry assay, green channel fluorescence"}, "[6]": {"assay": "qHTS Assay for Identifying Gametocytocidal Compounds (AID 743244; active = well fitted curve in the direction sought with a large enough effect; an effect the other way counts as inactive or inconclusive;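 also: actives lower the fluorescent signal which means gametocytes are killed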)", "details": "P. falciparum 3D7 stage III-V gametocytes, alamarBlue, 72 h; max response: active compounds read low", "procedure,_shortened": "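P. falciparum 3D7 stage III–V gametocytes (20,000 cells/well) were exposed to compounds for 72 h at 37 °C, 5% CO2. AlamarBlue was then added for 24 h; decreased resorufin fluorescence (Ex 525/Em 598 nm) indicated loss of viability.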"}}, "note": "Where “and” joins values, the source holds several entries; their conditions need not be identical. Equal values may be shown once. Records with an inconclusive call do not appear. Where a call stands in place of a potency, no number is given. For some assays here: Potency and affinity values are given separately. Calls of active or inactive are those of the source. Unless noted, no rule for the calls is given here."}
{"smiles": "C[C@]12CCC(=O)C=C1CC[C@@H]1[C@@H]2CC[C@]2(C)C(=O)CC[C@@H]12", "values": [{"measurement": "max response", "setting": "[1]", "value": "-2.66% (inactive)"}, {"measurement": "Potency", "setting": "[2]", "value": "inactive"}, {"measurement": "efficacy", "setting": "[3]", "value": "19.1% (inactive)"}, {"measurement": "outcome", "setting": "[4]", "value": "inactive"}, {"measurement": "outcome", "setting": "[5]", "value": "inactive"}]}
{"smiles": "O=C(CS(=O)Cc1ccco1)NC/C=C\\COc1cc(CN2CCCCC2)ccn1", "note": "(centres undefined)", "values": [{"measurement": "efficacy", "setting": "[3]", "value": "29.8% (inactive)"}, {"measurement": "outcome", "setting": "[5]", "value": "inactive"}]}
{"smiles": "Clc1cccc(SC2CCNCC2)n1", "values": [{"measurement": "efficacy", "setting": "[3]", "value": "-16% (inactive)"}, {"measurement": "outcome", "setting": "[4]", "value": "inactive"}, {"measurement": "outcome", "setting": "[5]", "value": "inactive"}]}
{"smiles": "Cc1ccc(C(C)C)c(O)c1", "values": [{"measurement": "efficacy", "setting": "[3]", "value": "-16.9% (inactive)"}, {"measurement": "outcome", "setting": "[4]", "value": "inactive"}, {"measurement": "outcome", "setting": "[5]", "value": "inactive"}]}
{"smiles": "C[C@H](N)C(=O)c1ccccc1", "values": [{"measurement": "efficacy", "setting": "[3]", "value": "31.4% (inactive)"}, {"measurement": "outcome", "setting": "[5]", "value": "inactive"}]}
{"smiles": "CCOC(=O)CC(SP(=S)(OC)OC)C(=O)OCC", "note": "(centres undefined)", "values": [{"measurement": "max response", "setting": "[6]", "value": "7.01% (inactive) and -6.6% (inactive)"}, {"measurement": "max response", "setting": "[1]", "value": "-11.8% (inactive) and -13% (inactive) and -16.1% (inactive)"}, {"measurement": "Potency", "setting": "[2]", "value": "inactive"}, {"measurement": "efficacy", "setting": "[3]", "value": "-13.3% (inactive)"}, {"measurement": "outcome", "setting": "[4]", "value": "inactive"}, {"measurement": "outcome", "setting": "[5]", "value": "inactive"}]}
{"smiles": "Cc1onc(-c2ccccc2)c1-c1ccc(S(N)(=O)=O)cc1", "values": [{"measurement": "efficacy", "setting": "[3]", "value": "21% (inactive)"}, {"measurement": "outcome", "setting": "[5]", "value": "inactive"}]}
{"smiles": "OCCc1ccccc1", "values": [{"measurement": "efficacy", "setting": "[3]", "value": "36.8% (inactive)"}, {"measurement": "outcome", "setting": "[5]", "value": "inactive"}]}
{"smiles": "CC(=O)N[C@@H](CC(C)C)C(=O)O", "values": [{"measurement": "efficacy", "setting": "[3]", "value": "-14.4% (inactive)"}, {"measurement": "outcome", "setting": "[5]", "value": "inactive"}]}
{"smiles": "COc1ccc2[nH]cc(CCNC(C)=O)c2c1", "values": [{"measurement": "efficacy", "setting": "[3]", "value": "-12.3% (inactive)"}, {"measurement": "outcome", "setting": "[5]", "value": "inactive"}]}
